Here are results for 26 compounds from PubChem BioAssay AID1578 (Sanford-Burnham Center for Chemical Genomics, 2009).

Hit rate of the full screen: of about 290,000 compounds, about 3,000 (1%) were called active. No stated cut-off is given here; in the data, active means inhibition mostly above about 36% (no sharp cut-off); inactive means mostly below about 34%. The full list was thinned out, with actives kept by preference.

The assay can be described thus: NOD1 signaling inhibitors, primary screen, cell-based, luminescence, uHTS (AID 1578).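 Further: HEK-293T reporter cells stimulated with the NOD1 agonist gamma-tri-DAP.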 To be noted: NOD1-driven NF-kB luciferase reporter cells, at 4 µM, hits give high values. Background: A reporter such as luciferase makes a cellular process visible.
Regarding `O=C(O)c1cccc(Oc2ccc([N+](=O)[O-])cc2)c1`, the inhibition is -8.3% (inactive).

As to `CCCCOc1nc2ccccc2nc1C(C#N)S(=O)(=O)c1ccccc1` (stereo unspecified), the inhibition was 79.5% (active).

Take `Fc1ccccc1Sc1ccccc1CNC1=NCCN1`: the inhibition was 64.4% (active).

For `COc1ccc(C2c3c(-c4ccccc4O)n[nH]c3C(=O)N2Cc2ccco2)cc1` (stereo unspecified), the inhibition is -5.9% (inactive). The value for `CC1=NC(C)(C)Cc2ccccc21` was 1.3% (inactive). The value for `O=c1[nH]ncc2c3ccccc3n(Cc3ccc(F)cc3)c12` was -2.2% (inactive); that for `Cc1cc(C)n2nc(C(=O)Nc3c(C)nn(Cc4ccc(F)cc4)c3C)cc2n1` was -36.9% (inactive); that for `CCOc1cc2nc(-c3ccc(OC)c(OC)c3)nc(N3CCOCC3)c2cc1OC` was -23.5% (inactive). The value for `COc1cc(NC(=O)Cn2ncc(Cl)c(Cl)c2=O)c(C)cc1[N+](=O)[O-]` was 91.3% (active); that for `COc1ccccc1CN1CC(C(=O)NCCc2ccc(Cl)cc2)CC1=O` (stereo unspecified) was -8.7% (inactive). For the compound `CCc1ccc(CNC(=O)CCS(=O)(=O)Cc2ccccc2F)cc1`, the inhibition was 3.9% (inactive). For the compound `CN=C1SC(CC(=O)Nc2ccc(F)cc2F)C(=O)N1/N=C/c1ccc(OC(F)F)c(OC)c1` (stereo unspecified), the inhibition is -35.2% (inactive). In the case of `O=C(O)c1ccc(S(=O)(=O)c2ccc3c(c2)C(=O)N(c2ccc(O)cc2)C3=O)cc1` it was -1.2% (inactive); in that of `CC(C)(C)NC(=S)N/N=C/c1cccnc1`, -10.2% (inactive); in that of `Cn1c(Cc2ccccc2)nnc1SCC(=O)N1CCN(c2ccccc2)CC1`, -14.3% (inactive).

Take `O=C(NCCc1c[nH]c2ccccc12)c1ccc([N+](=O)[O-])cc1`: the inhibition was -37.7% (inactive). In the case of `CCn1c(O)c(N=Nc2ccc3ccccc3n2)c2ccccc21` it was -7.9% (inactive); in that of `COc1ccc(C(=O)n2c(N)nc3ccccc32)cc1OC`, -61.2% (inactive); in that of `COc1ccc(S(=O)(=O)N2CCCOC2CNC(=O)C(=O)NCCc2ccco2)cc1OC` (stereo unspecified), -2.3% (inactive). The value for `CCn1c(SCC(=O)N/N=C/c2ccccc2OCC(=O)O)nnc1-c1ccc(C(C)(C)C)cc1` was 86.7% (active); that for `O=C(CSc1ncccc1C(=O)O)NC1CCCCC1` was -47.1% (inactive). The value for `CCCCNC(=O)NCc1cnn(C)c1C` was -24.6% (inactive); that for `Cc1ccc(C(C(=O)NC2CCCCC2)N(Cc2ccccc2)C(=O)Cc2c[nH]c3ccccc23)o1` (stereo unspecified) was -26.2% (inactive). Consider `COc1ccc2c(c1)c(CC(=O)Nc1nnc(C3CC3)s1)c(C)n2C(=O)c1ccc(Cl)cc1`, for which the inhibition was 64.9% (active).

For the compound `Cc1sc2nc(NCCO)[nH]c(=O)c2c1C`, the inhibition is -16% (inactive). Consider `CCNc1ccc([N+](=O)[O-])cc1`, for which the inhibition was -1.6% (inactive).

The term inhibition denotes the relative decrease from the control value, in per cent.
